Calls of active or inactive are those of the source.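 How the source made its calls: active means inhibition above about 23% in any of six single-dose repeats (limit read from the data); inactive means the rest.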
What follows are compounds tested against Intestinal-type alkaline phosphatase (Homo sapiens) (UniProt P09923) (assay: suppression of intestinal alkaline phosphatase activity – biochemical, luminescence, single concentration, uHTS hits, confirmation (AID 434927;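 further: plate controls were DMSO wells with enzyme for no effect and wells lacking enzyme for full effect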)). Conditions: purified human IAP, CDP-Star luminescence, 30 min; at 8.3 µM; stronger effect = higher value.
Sequence of Intestinal-type alkaline phosphatase (Homo sapiens) (P09923 whole entry, looked up): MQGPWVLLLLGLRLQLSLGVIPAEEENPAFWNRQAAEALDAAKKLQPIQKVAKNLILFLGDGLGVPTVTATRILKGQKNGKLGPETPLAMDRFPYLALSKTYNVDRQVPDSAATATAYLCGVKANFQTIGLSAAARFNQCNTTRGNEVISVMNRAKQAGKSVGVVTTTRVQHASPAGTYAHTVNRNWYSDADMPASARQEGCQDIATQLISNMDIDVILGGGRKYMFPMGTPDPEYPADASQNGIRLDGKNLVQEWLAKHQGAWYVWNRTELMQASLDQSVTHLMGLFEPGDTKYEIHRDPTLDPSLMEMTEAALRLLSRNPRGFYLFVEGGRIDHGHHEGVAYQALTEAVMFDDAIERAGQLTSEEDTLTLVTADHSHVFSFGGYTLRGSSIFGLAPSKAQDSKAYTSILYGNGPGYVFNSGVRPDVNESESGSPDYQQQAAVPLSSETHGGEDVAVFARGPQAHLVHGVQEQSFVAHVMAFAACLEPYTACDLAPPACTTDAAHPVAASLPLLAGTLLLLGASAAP

| Compound | inhibition |
| --- | --- |
| COc1ccc(CN2CCC(n3nccc3NC(=O)CCCc3ccccc3)CC2)cc1C | -127% (inactive) |
| CC1=NN(c2nc3ccccc3[nH]2)C(=O)/C1=C/N(C)C | -57% (inactive) |
| CCOC(=O)c1cnc(SCC(=O)c2ccccc2)nc1N | -436% (inactive) |
| CC(C)(C)N/N=C/c1c(O)n(-c2ccc(Cl)cn2)c(=O)c2ccccc12 | -93.3% (inactive) |
| Cc1cccc(SCc2noc(C(=O)NCC3CCCO3)c2C(=O)O)c1 (stereo not drawn) | -213% (inactive) |
| CC(/C=N/NC(=O)CCn1nnc2ccccc21)=C\c1ccccc1 | -88.8% (inactive) |
| Cc1cc(=O)[nH]c(-n2[nH]c3c(c2=O)CCCC3)n1 | 55.9% (active) |
| NC(CO)C(=O)NNCc1ccc(O)c(O)c1O (stereo not drawn) | -60.9% (inactive) |
| CC(NC(=S)NC1CCC(C(C)(C)C)CC1)c1ccccc1 (stereo not drawn) | -111% (inactive) |
| O=C(/C=C/c1ccccc1O)c1ccco1 | -104% (inactive) |
| Cc1cc(C(=O)NC2CC(C)(C)Cc3c2cnn3-c2ccccc2)n[nH]1 (stereo not drawn) | 62.1% (active) |
| Cc1cc(C)n(C(=O)C23CC4CC(CC(C4)C2)C3)n1 | -126% (inactive) |
| CC1C(=O)NN=C1C(=O)N/N=C\c1ccc(O)cc1O (stereo not drawn) | -78.7% (inactive) |
| COc1cc(NC(=O)NCC2CCN(Cc3ccccc3Cl)CC2)cc(OC)c1OC | -142% (inactive) |
| O=C(N/N=C/c1ccc2cccnc2c1)c1nc2ccccc2c(=O)[nH]1 | -193% (inactive) |
| CN(C)S(=O)(=O)c1cccc(NC(=S)NNC(=O)c2cc3ccccc3cc2O)c1 | 72.3% (active) |
| COc1cc(/C=C/C(=O)OCC(=O)NC(=O)NC2CCCCC2)ccc1OC(F)F | 78.7% (active) |
| Cc1cc(C)cc(CC(Cc2nc3ccccc3[nH]2)c2nc3ccccc3[nH]2)c1 (stereo not drawn) | -323% (inactive) |

Source: PubChem BioAssay AID434927 (Sanford-Burnham Center for Chemical Genomics, 2010)
